Assay results taken from PubChem BioAssay (Tox21).
Results filed as inconclusive are left out. Values without a mark were called inactive. Activity calls are given as the source filed them. The call rests on the fitted dose curve; in most records, active means well fitted cell-killing curve with a large enough effect in the repeat runs; inconclusive means weak or mixed curves, or effect the other way; inactive means flat fitted curve, though single readings scatter.

Test: qHTS RealTime-Glo MT Cell Viability Assay in HEK293 cells - 16 hour (AID 1224872); further: nearly all actives have a fitted effect of over 50% in size; on activity change, negative = cytotoxicity: top concentration of the series differs between compounds
Settings: RealTime-Glo luminescence; series mostly up to 76.8 µM; activity change, negative = cytotoxicity: at the top concentration
Source text: National Center for Advancing Translational Sciences [NCATS]
NIH Chemical Genomics Center [NCGC]
U.S. Environmental Protection Agency [EPA]
National Institutes of Environmental Health Sciences [NIEHS]
National Toxicology Program [NTP]
U.S. Food and Drug Administration [FDA]
Measure of cell viability is critical in the cell-base assay. Analysis of cell viability is necessary for the characterization of cell responses to cytotoxic drugs and environmental stress. A RealTime-Glo MT Cell Viability Assay to monitor cell viability in real time of continues cell culture during 40 hours of compound treatment was used to screen Tox21 10K library compounds in Hek293 cells. The RealTime-Glo MT Cell Viability Assay is a nonlytic, homogeneous, bioluminescent method to measure cell viability in real time using a simple, plate-based method. The assay involves adding NanoLuc luciferase and a cell-permeant prosubstrate to cells in culture. Viable cells reduce the proprietary prosubstrate to generate a substrate for NanoLuc luciferase. This substrate diffuses from cells into the surrounding culture medium, where it is rapidly used by the NanoLuc Enzyme to produce a luminescent signal. The signal correlates with the number of viable cells, making the assay well suited for cytotoxicity studies.
Tox21 Assay Protocol Summary:
The mixture of Hek293 cell suspension and reagents were dispensed at 600cells/6 ul/well in 1536-well tissue culture treated black solid bottom plates using a Multidrop dispenser. After the assay plates were incubated at a 37 C/5% CO2 incubator for 5 hours, 23 nL of compounds dissolved in DMSO, positive and negative controls was transferred to the assay plate by a pintool work station. The plates were incubated at 37 C for 40 hours. The luminescence intensity were measured at 0h, 8h, 16h, 24h, 32h and 40h time points using ViewLux plate reader during compound treatment.
On the % scale 0 is the no-effect control and ±100 the full control effect; potency means the concentration at half of the fitted maximal effect.

With `O=C1c2ccccc2C(=O)c2c(O)c(O)cc(O)c21` as the molecule, how does the “activity change, negative = cytotoxicity” value read?
Its value is -5.24%.

Which “activity change, negative = cytotoxicity” value does the source give for `CCOC(C)=O` here?
The value was -1.09%.

With `NC(=O)c1ccncc1` as the molecule, how does the “activity change, negative = cytotoxicity” value read?
The value was 11.2%.

With `CC(C)(C)C(=O)C(=O)O` as the molecule, how does the “activity change, negative = cytotoxicity” value read?
The value was -4.19%.

With `O=c1[nH]c2ccc(Cl)cc2o1` as the molecule, how does the “activity change, negative = cytotoxicity” value read?
The value was 5.85%.

With `CC(C)Nc1cccnc1N1CCN(C(=O)c2cc3cc(NS(C)(=O)=O)ccc3[nH]2)CC1` as the molecule, how does the “activity change, negative = cytotoxicity” value read?
The value was -17.9% [at 35.3 µM].

For `COc1cc(C(=O)NCCCCCC(=O)O)cc(OC)c1OC`, which “activity change, negative = cytotoxicity” value is on record?
The value was 6.95% [at 35.3 µM].

Which “activity change, negative = cytotoxicity” value does the source give for `c1ccc(C[n+]2cccc3ccccc32)cc1` here?
The value was -17.5%.

With `C=CC(=O)[O-].C=CC(=O)[O-].[Zn+2]` as the molecule, how does the “activity change, negative = cytotoxicity” value read?
Its value is -4.24%.

Which “activity change, negative = cytotoxicity” value does the source give for `Cc1ccc(C(C)(C)O)cc1` here?
Its value is -9.23%.

Which “activity change, negative = cytotoxicity” value does the source give for `CNC(=O)c1cnn(-c2nc(N)c3ncn([C@@H]4O[C@H](CO)[C@@H](O)[C@H]4O)c3n2)c1` here?
The value was -0.468% [at 35.3 µM].

Which “activity change, negative = cytotoxicity” value does the source give for `O=C1c2ccccc2C(=O)C1c1nc2ccccc2c(Br)c1O` here?
Its value is -4.3%.

For `Cc1cscn1`, which “activity change, negative = cytotoxicity” value is on record?
Its value is 11.3%.

Which “activity change, negative = cytotoxicity” value does the source give for `C=C1C[C@@]23CC[C@H]4[C@@](C)(CCC[C@@]4(C)C(=O)O[C@@H]4O[C@H](CO)[C@@H](O)[C@H](O)[C@H]4O)[C@@H]2CC[C@]1(O[C@@H]1O[C@H](CO)[C@@H](O)[C@H](O[C@@H]2O[C@H](CO)[C@@H](O)[C@H](O)[C@H]2O)[C@H]1O[C@@H]1O[C@H](CO)[C@@H](O)[C@H](O)[C@H]1O)C3` here?
Its value is 6.8%.

For `O=C(O)c1cccc(-c2noc(-c3ccccc3F)n2)c1`, which “activity change, negative = cytotoxicity” value is on record?
Its value is 1.74% [at 35.3 µM].

Which Potency does the source give for `CC(C)=CCC/C(C)=C/CC/C(C)=C/C(=O)OCC(=O)[C@@]1(O)CC[C@H]2[C@@H]3CCC4=CC(=O)C=C[C@]4(C)[C@H]3[C@@H](O)C[C@@]21C` here?
The Potency was 5.35 µM (active).

For `CCC1CO1` (stereo not given), which “activity change, negative = cytotoxicity” value is on record?
Its value is 3.49%.

For `N#CCc1ccc(Cl)cc1Cl`, which “activity change, negative = cytotoxicity” value is on record?
The value was -17.5%.

Which “activity change, negative = cytotoxicity” value does the source give for `CO/N=C(/C(=O)N[C@@H]1C(=O)N2C(C(=O)O)=C(COC(N)=O)CS[C@H]12)c1ccco1` here?
The value was -2.51%.

For `CC1(C)[C@H](C(=O)O)N2C(=O)C[C@H]2S1(=O)=O`, which “activity change, negative = cytotoxicity” value is on record?
The value was 3.6% [at 35.3 µM].

With `CCOc1cccc(-n2cc(C(=O)N3CCN(c4cc(C(=O)O)c5ccccc5c4)CC3)nc2-c2ccc(C)cc2)c1` as the molecule, how does the “activity change, negative = cytotoxicity” value read?
The value was -7.86%.

With `CN1C(=O)OC(C)(C)C1=O` as the molecule, how does the “activity change, negative = cytotoxicity” value read?
Its value is 2.23%.

Which Potency does the source give for `CN1C(=O)N(c2ccccc2Br)Cc2cnc(Nc3ccc4c(c3)OCC(CO)O4)nc21` (stereo not given) here?
The Potency was 6.92 µM (active).

With `O=C(O)C[C@H](NC(=O)OCc1ccccc1)C(=O)O` as the molecule, how does the “activity change, negative = cytotoxicity” value read?
Its value is -1.05%.

For `CC(=O)c1ccc([N+](=O)[O-])cc1`, which “activity change, negative = cytotoxicity” value is on record?
The value was -0.62%.

For `NC1[C@H]2CN(c3nc4c(cc3F)c(=O)c(C(=O)O)cn4-c3ccc(F)cc3F)C[C@@H]12` (stereo not given in full), which “activity change, negative = cytotoxicity” value is on record?
Its value is -8.67% [at 35.3 µM].

With `C=C1CCC2CC1C2(C)C` (stereo not given) as the molecule, how does the “activity change, negative = cytotoxicity” value read?
Its value is 0%.

For `COC(=O)CS`, which “activity change, negative = cytotoxicity” value is on record?
Its value is -2.1%.

With `CCCCN(CCN(CCCC)C(=O)N1CCOCC1)C(=O)N1CCOCC1` as the molecule, how does the “activity change, negative = cytotoxicity” value read?
Its value is -13.5% [at 35.3 µM].

For `O=C(OCC(O)CO)c1ccccc1Nc1ccnc2cc(Cl)ccc12` (stereo not given), which Potency is on record?
Its Potency is 8.49 µM (active).

For `C[C@@H](O)[C@H]1C(=O)N2C(C(=O)O)=C([C@H]3CCCO3)S[C@H]12`, which “activity change, negative = cytotoxicity” value is on record?
Its value is 13.2% [at 35.3 µM].

With `Cc1ccco1` as the molecule, how does the “activity change, negative = cytotoxicity” value read?
Its value is 12.5%.

Which “activity change, negative = cytotoxicity” value does the source give for `c1ccc2c(c1)CCc1ccccc1N2` here?
The value was -18.1% [at 35.3 µM].

For `CCCCCCCCCCCCCCN(CCO)CCO`, which Potency is on record?
Its Potency is 49 µM (active).

Which “activity change, negative = cytotoxicity” value does the source give for `Cc1cccc(O)c1N` here?
Its value is -9.06%.

Which “activity change, negative = cytotoxicity” value does the source give for `O=Cc1c2ccccc2c(Cl)c2ccccc12` here?
Its value is -14.2% [at 35.3 µM].

Which “activity change, negative = cytotoxicity” value does the source give for `Cc1ccc2c(Br)cc(Br)c(O)c2n1` here?
The value was -27.2% [at 35.3 µM].

For `COc1ccc(OC(=O)N(CC(=O)O)Cc2ccc(OCCc3nc(-c4ccccc4)oc3C)cc2)cc1`, which “activity change, negative = cytotoxicity” value is on record?
Its value is -10.9% [at 35.3 µM].

Which Potency does the source give for `CC(=O)NC1(c2cccc(F)c2)CCN(CC[C@@]2(c3ccc(Cl)c(Cl)c3)CN(c3ccccc3)C(=O)CO2)CC1` here?
The Potency was 17.4 µM (active).

With `COc1ccccc1NC(=O)c1cc2ccccc2cc1O` as the molecule, how does the Potency read?
The Potency was 24.5 µM (active).
